{
  "source": "PubChem BioAssay",
  "key": {"[1]": {"test": "reducers of endogenous Her2 protein level, primary screen, SKBR3 breast tumor cells, AlphaScreen, ATP viability (AID 461;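 active = Her2 level under about 52% in both replicate screens, with viability over 70% of control, limit read from the data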)", "settings": "18-24 h, measured here: SKBR3 viability, ATP luminescence, at 10 µM"}, "[2]": {"target": "Receptor tyrosine-protein kinase erbB-2 (Homo sapiens) (UniProt P04626)", "sequence (P04626 whole entry, looked up)": "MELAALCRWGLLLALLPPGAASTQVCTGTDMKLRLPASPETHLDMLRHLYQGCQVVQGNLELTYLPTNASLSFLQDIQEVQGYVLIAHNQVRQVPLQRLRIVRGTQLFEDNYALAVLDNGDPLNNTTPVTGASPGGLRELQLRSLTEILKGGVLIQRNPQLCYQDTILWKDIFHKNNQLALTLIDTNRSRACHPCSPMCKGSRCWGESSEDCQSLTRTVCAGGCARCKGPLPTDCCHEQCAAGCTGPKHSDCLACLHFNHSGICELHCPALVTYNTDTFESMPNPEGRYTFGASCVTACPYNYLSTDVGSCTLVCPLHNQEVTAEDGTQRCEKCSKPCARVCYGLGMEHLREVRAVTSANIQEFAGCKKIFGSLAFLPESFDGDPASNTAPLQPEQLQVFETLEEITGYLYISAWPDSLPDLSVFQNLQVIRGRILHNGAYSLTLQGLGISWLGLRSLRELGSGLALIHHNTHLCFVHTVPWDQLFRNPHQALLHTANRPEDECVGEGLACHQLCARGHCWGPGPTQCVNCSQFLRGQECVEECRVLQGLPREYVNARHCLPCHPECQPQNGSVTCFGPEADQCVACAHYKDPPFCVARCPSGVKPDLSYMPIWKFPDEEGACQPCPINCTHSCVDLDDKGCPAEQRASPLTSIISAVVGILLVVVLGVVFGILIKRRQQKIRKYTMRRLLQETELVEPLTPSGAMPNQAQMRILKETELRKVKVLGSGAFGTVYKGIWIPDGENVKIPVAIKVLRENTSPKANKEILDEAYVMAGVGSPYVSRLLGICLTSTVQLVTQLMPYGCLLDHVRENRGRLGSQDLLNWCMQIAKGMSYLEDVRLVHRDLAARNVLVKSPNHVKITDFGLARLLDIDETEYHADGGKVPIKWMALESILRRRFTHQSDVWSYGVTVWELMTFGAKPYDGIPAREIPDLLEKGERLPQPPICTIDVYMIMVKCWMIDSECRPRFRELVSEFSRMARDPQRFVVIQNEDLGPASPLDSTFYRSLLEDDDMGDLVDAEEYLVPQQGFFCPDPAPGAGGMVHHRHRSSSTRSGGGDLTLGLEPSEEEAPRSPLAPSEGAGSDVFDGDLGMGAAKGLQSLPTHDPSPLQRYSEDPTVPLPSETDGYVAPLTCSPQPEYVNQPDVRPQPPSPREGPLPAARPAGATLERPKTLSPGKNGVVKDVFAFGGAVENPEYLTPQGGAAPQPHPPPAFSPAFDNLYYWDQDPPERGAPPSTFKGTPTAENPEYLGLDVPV", "test": "reducers of endogenous Her2 protein level, primary screen, SKBR3 breast tumor cells, AlphaScreen, ATP viability (AID 461);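 as to viability: percent of carrier control wells set as 100% viability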", "settings": "18-24 h, at 10 µM, stronger effect = lower value"}, "[3]": {"test": "SK-BR-3 cell growth inhibitors, pilot screen, 24 h, human (AID 572;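 active = viability at or below 10% of carrier control in both of two separate runs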;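 as to all read-outs here: compound exposure lasted between 18 and 24 h rather than exactly 24 h; 100% = carrier-treated control wells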)", "settings": "SK-BR-3 viability, CellTiter-Glo luminescence, at 10 µM, stronger effect = lower value"}, "[4]": {"test": "HUVEC growth inhibition – cell-based, human, primary screen (AID 575;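 active = viability at or below 30% in both replicate assays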;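 as to all read-outs here: 100% = median of untreated cell wells with 0.1% DMSO on each plate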)", "settings": "HUVEC proliferation, CellTiter-Glo luminescence, 72 h; at 10 µM; stronger effect = lower value"}, "[5]": {"test": "growth inhibitors of H69AR lung tumor, primary screen, human, duplicate replicates (AID 580);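 as to all read-outs here: 100% = mean luminescence of untreated wells and 0% = no signal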", "settings": "H69AR lung tumor cells viability, ATP luminescence, 72 h; at 10 µM; stronger effect = lower value"}, "[6]": {"test": "reversal of MRP1-mediated doxorubicin resistance, pilot screen, H69AR cells, doxorubicin co-treatment (AID 601;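 active = viability loss from added drug above about 55%, and viability with drug at most 40%, in both replicates, limit read from the data, passing the limit was not always enough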)", "settings": "CellTiter-Glo, 72 h, at 10 µM; for differential viability (reversal): stronger effect = higher value"}, "[7]": {"test": "384-well plate pilot, post-Golgi transport modulator project, inhibition of yeast transport mutant growth (AID 636; in the data active = inhibition above about 31%)", "settings": "absorbance 615 nm, about 18 h, stronger effect = higher value"}, "[8]": {"test": "growth suppression of yeast trafficking mutant, preliminary HTS, modulators of trafficking downstream of Golgi apparatus project, 1536-format plate, OD 615 nm (AID 637; in the data active = inhibition above about 30%)", "settings": "yeast transport mutant growth, absorbance 615 nm, 18 h; stronger effect = higher value"}, "[9]": {"test": "OD615 S. cerevisiae growth inhibition, permissive medium, pilot counter-assay, permissive growth control for S. cerevisiae lifespan shortening project (AID 705;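 active = growth inhibition above 25% in both replicates, a cutoff set 3 SD above the mean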)", "settings": "OD615, 24 h, at 10 µM, stronger effect = higher value"}, "[10]": {"test": "Restrictive medium S. cerevisiae growth inhibition, OD615, pilot screen of yeast lifespan reduction project, restrictive growth control (AID 706;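 active = growth inhibition above a set limit, 3 SD over mean compound inhibition, in both replicates, cut at about 43% in these data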;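 also: modified DeaD lifespan yeast strain shifted to restrictive glucose medium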)", "settings": "OD615, 48 h, at 10 µM, stronger effect = higher value"}, "[11]": {"test": "viability gain of MRP-1-high H69AR cells under doxorubicin, pilot screen, MRP-1 activator project, CellTiter-Glo, duplicate (AID 807;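 active = viability increase at or above a cutoff of the median across tested compounds plus 3 SD, cut at about 8.5% in these data, passing the limit was not always enough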;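 also: compound pretreatment 18-22 h then 72 h combined with doxorubicin; 0% = doxorubicin alone and 100% = vehicle without doxorubicin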)", "settings": "H69AR viability with doxorubicin, CellTiter-Glo luminescence; at 10 µM; stronger effect = higher value"}, "[12]": {"test": "growth suppression of beta-catenin knockout HCT116, pilot screen, human colon tumor cells (AID 823;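 active = cell viability at or below a set limit in both duplicate runs, the limit being the all-compound median minus 4 SD, cut at about 23% in these data, passing the limit was not always enough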;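 also: 0% = wells killed by 20 µM Hyamine and 100% = untreated DMSO cell wells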)", "settings": "CellTiter-Glo, 60 h, at 10 µM, stronger effect = lower value"}, "[13]": {"test": "growth suppression of PTEN-deleted HCT116, pilot screen, cell-based, HCT116 clonal line, CellTiter-Glo (AID 824;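 active = viability at or below 27.92% in each of two runs, the all-compound median minus 4 SD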;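 also: 0% = 20 µM Hyamine control and 100% = vehicle cell control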)", "settings": "60 h, at 10 µM, stronger effect = lower value"}, "[14]": {"test": "inhibitors of the yeast RAM network, pilot screen, dse1pr::URA3 reporter, 5-FOA selection (AID 869;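 active = inhibition over a set limit, the all-compound mean plus 3 SD, in both replicate runs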;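 also: 0% = DMSO wells with no growth and 100% = 10 µM 1-NA-PP1 with full growth; RAM network block rescues cells from 5-FOA so hits raise OD615 growth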)", "settings": "S. cerevisiae dse1pr::URA3 5-FOA growth, OD615, 2 d; at 10 µM; stronger effect = higher value; strain carries analog-sensitive mutant Cbk1 kinase"}, "[15]": {"test": "RAM signaling pathway blockade in yeast – S. cerevisiae, Pdr1DBD-CYC8 efflux-inhibited sensitized strain, primary screen (AID 1298;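 active = RAM network inhibition above 8.4% in each of two replicates, 3 SD over the compound average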;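 also: 0% = DMSO untreated cells without growth and 100% = 10 µM 1-NA-PP1 full growth; higher means more yeast growth rescued from 5-FOA killing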)", "settings": "S. cerevisiae cbk1-as DSE1-URA3 strain, 5-FOA growth OD615, 2 d; at 50 µM; stronger effect = higher value"}, "[16]": {"settings": "H69AR cells + 2 uM doxorubicin, measured here: viability with 2 uM doxorubicin, stronger effect = lower value"}, "[17]": {"settings": "H69AR cells, compound alone cytotoxicity"}},
  "note": "Records with an inconclusive call do not appear. Activity calls are given as the source filed them.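 The calls were made as follows, unless noted: active = viability at or under a set limit in both replicates, limit being median viability minus 3 SD (cut at about 48% in these data, passing the limit was not always enough); inconclusive = at or under the limit in just one replicate; inactive = at or above the limit in both replicates.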",
  "data": [
    {"smiles": "O=c1oc2ccccc2cc1NCc1ccccc1O", "values": [
      {"measurement": "viability", "setting": "[1]", "result": 90.5, "unit": "%"},
      {"measurement": "Her2 level", "setting": "[2]", "result": "82% (inactive)"},
      {"measurement": "viability", "setting": "[3]", "result": "90.5% (inactive)"},
      {"measurement": "viability", "setting": "[4]", "result": "79.2% (inactive)"},
      {"measurement": "viability", "setting": "[5]", "result": "73.9% (inactive)"},
      {"measurement": "differential viability (reversal)", "setting": "[6]; H69AR cells + 2 uM doxorubicin", "result": "-13.5% (inactive)"},
      {"measurement": "viability", "setting": "[6]; [16]", "result": 87.4, "unit": "%"},
      {"measurement": "viability", "setting": "[6]; [17]", "result": 73.9, "unit": "%"},
      {"measurement": "inhibition", "setting": "[7]", "result": "-2.56% (inactive)"},
      {"measurement": "inhibition", "setting": "[8]", "result": "-0.5% (inactive)"},
      {"measurement": "growth inhibition", "setting": "[9]", "result": "-12.5% (inactive)"},
      {"measurement": "growth inhibition", "setting": "[10]", "result": "-15.2% (inactive)"},
      {"measurement": "viability increase", "setting": "[11]", "result": "-6.51% (inactive)"},
      {"measurement": "viability", "setting": "[12]", "result": "91.2% (inactive)"},
      {"measurement": "viability", "setting": "[13]", "result": "91.1% (inactive)"},
      {"measurement": "inhibition", "setting": "[14]", "result": "1.91% (inactive)"},
      {"measurement": "RAM network inhibition", "setting": "[15]", "result": "1.22% (inactive)"}
    ]},
    {"smiles": "COc1cccc2c(=O)c3c(cnn3C)n(C)c12", "values": [
      {"measurement": "viability", "setting": "[1]", "result": 106, "unit": "%"},
      {"measurement": "Her2 level", "setting": "[2]", "result": "100% (inactive)"},
      {"measurement": "viability", "setting": "[3]", "result": "106% (inactive)"},
      {"measurement": "viability", "setting": "[4]", "result": "84.9% (inactive)"},
      {"measurement": "viability", "setting": "[5]", "result": "81.9% (inactive)"},
      {"measurement": "differential viability (reversal)", "setting": "[6]; H69AR cells + 2 uM doxorubicin", "result": "-10.9% (inactive)"},
      {"measurement": "viability", "setting": "[6]; [16]", "result": 92.8, "unit": "%"},
      {"measurement": "viability", "setting": "[6]; [17]", "result": 81.9, "unit": "%"},
      {"measurement": "inhibition", "setting": "[7]", "result": "-1.97% (inactive)"},
      {"measurement": "inhibition", "setting": "[8]", "result": "1.27% (inactive)"},
      {"measurement": "growth inhibition", "setting": "[9]", "result": "-1.81% (inactive)"},
      {"measurement": "growth inhibition", "setting": "[10]", "result": "48.7% (active)"},
      {"measurement": "viability increase", "setting": "[11]", "result": "-5.44% (inactive)"},
      {"measurement": "viability", "setting": "[12]", "result": "87.1% (inactive)"},
      {"measurement": "inhibition", "setting": "[14]", "result": "1.5% (inactive)"},
      {"measurement": "RAM network inhibition", "setting": "[15]", "result": "0.52% (inactive)"}
    ]},
    {"smiles": "Cc1ccc(Cn2c(CN3CCOCC3)nc3c2c(=O)n(C)c(=O)n3C)cc1", "values": [
      {"measurement": "viability", "setting": "[1]", "result": 80.5, "unit": "%"},
      {"measurement": "Her2 level", "setting": "[2]", "result": "89.5% (inactive)"},
      {"measurement": "viability", "setting": "[3]", "result": "80.5% (inactive)"},
      {"measurement": "viability", "setting": "[4]", "result": "90.5% (inactive)"},
      {"measurement": "viability", "setting": "[5]", "result": "102% (inactive)"},
      {"measurement": "differential viability (reversal)", "setting": "[6]; H69AR cells + 2 uM doxorubicin", "result": "2.54% (inactive)"},
      {"measurement": "viability", "setting": "[6]; [16]", "result": 99.6, "unit": "%"},
      {"measurement": "viability", "setting": "[6]; [17]", "result": 102, "unit": "%"},
      {"measurement": "inhibition", "setting": "[7]", "result": "-5.14% (inactive)"},
      {"measurement": "inhibition", "setting": "[8]", "result": "0% (inactive)"},
      {"measurement": "growth inhibition", "setting": "[9]", "result": "-18% (inactive)"},
      {"measurement": "growth inhibition", "setting": "[10]", "result": "-8.04% (inactive)"},
      {"measurement": "viability increase", "setting": "[11]", "result": "-4.67% (inactive)"},
      {"measurement": "viability", "setting": "[12]", "result": "92.4% (inactive)"},
      {"measurement": "inhibition", "setting": "[14]", "result": "2.71% (inactive)"},
      {"measurement": "RAM network inhibition", "setting": "[15]", "result": "2.86% (inactive)"}
    ]}
  ]
}
